# Bioassay records from PubChem.
# hcDAF12 agonist – activators of H. contortus DAF-12 nuclear receptor. HEK293 hcDAF-12 lit1-tk-luc reporter, luminescence; 0% DMSO, 100% Δ7-dafachronic acid. activation, % at 6.8 µM. AID 652067. actives 1.4% (n = 370,000);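 active = activation above the mean of all tested compounds plus 3 SD, cut at about 5.5% in these data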;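 also: 100% = response to 3 µM Δ7-dafachronic acid high control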
# ssDAF12 agonist – S. stercoralis DAF-12 activation, primary screen. HEK293 ssDAF-12/GRIP1 lit1-tk-luc reporter, luminescence; % of 3 µM dafachronic acid response. activation, % at 6.8 µM. actives 1% (n = 370,000);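 active = activation above the mean over all tested compounds plus 3 SD, cut at about 0.9% in these data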;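 also: 0% = DMSO-only wells and 100% = 3 µM delta7-dafachronic acid wells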
# DAX1 inh-1 – inhibits human nuclear receptor DAX1 | P51843 | HEK293 Gal4-DAX1 luciferase reporter, luminescence | inhibition, % at 6.75 µM | actives 0.99% (n = 340,000) | AID 504766;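 active = inhibition above the mean over all tested compounds plus 3 SD, cut at about 4.2% in these data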;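 also: 0% = DAX1-transfected cells with DMSO and 100% = empty-vector control cells with DMSO; inhibition shows as a rise in luminescence from relieved DAX1 repression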
# Target sequence (P51843 207-470 limits assumed): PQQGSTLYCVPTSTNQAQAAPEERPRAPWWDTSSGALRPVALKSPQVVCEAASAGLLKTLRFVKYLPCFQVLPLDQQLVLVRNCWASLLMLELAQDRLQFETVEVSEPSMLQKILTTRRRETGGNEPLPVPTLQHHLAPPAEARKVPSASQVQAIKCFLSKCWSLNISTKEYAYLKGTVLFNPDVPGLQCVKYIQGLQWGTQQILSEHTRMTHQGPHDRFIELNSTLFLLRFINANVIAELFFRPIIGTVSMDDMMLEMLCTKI
# hgDAF12 agonist – hgDAF-12 agonism, primary luciferase screen | HEK293 GAL4-hgDAF12 UAS-luciferase reporter, agonist luminescence; normalized to butyrate control | activation, % at 6.8 µM | actives 1.8% (n = 370,000) | AID 687014;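 active = activation above a cutoff set at the mean of all screened compounds plus 3 SD, cut at about 10% in these data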;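 also: 0% = DMSO wells and 100% = sodium butyrate wells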
# DAX1 inh-2 – inhibitors of DAX1 repression of SF-1 activated StAR promoter. HEK293T StAR-luciferase reporter, SF-1/DAX-1 repression relief. inhibition, % at 6.8 µM. actives 1.1% (n = 370,000). AID 652010;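 active = inhibition above the mean over all tested compounds plus 3 SD, cut at about 3.6% in these data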;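 also: 0% = DAX-1 cells with DMSO and 100% = cells lacking DAX-1 with DMSO; higher inhibition means more luminescence from relief of DAX-1 repression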
# DAX1 conf – confirmation of human DAX1 (NR0B1) inhibitors; actives 87% (n = 2,400); inhibition, % at 6.8 µM; shares compounds with DAX1 inh-2; HEK293T StAR-promoter luciferase reporter, SF-1/DAX-1 repression; AID 652134;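 active = inhibition above the average of every tested compound plus 3 SD, cut at about 3.8% in these data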;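 also: 0% = DAX-1 cells with DMSO and 100% = no DAX-1 control cells with DMSO; active compounds raise luminescence by relieving repression of the StAR reporter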
# SF1 AF2mut Luc – nonselective inhibitor or artifact in SF-1 mutant DAX1 counter-screen; shares compounds with DAX1 inh-2; HEK293 StAR-luciferase, SF-1 AF2 mutant, luminescence; inhibition, % at 6.8 µM; actives 78% (n = 2,400); AID 652136;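 active = inhibition above the mean of all tested compounds plus 3 SD, cut at about 3% in these data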;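 also: 0% = DAX-1 transfected cells with DMSO and 100% = cells without DAX-1 with DMSO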
# An asterisk follows results filed as active; . = no result given. Sampled rows, rich in hits. Any-hit rate of the full collection: about 4.1%.
SMILES,hcDAF12 agonist,ssDAF12 agonist,DAX1 inh-1,hgDAF12 agonist,DAX1 inh-2,DAX1 conf,SF1 AF2mut Luc
CCCCC[C@H](C)N1C[C@H](COCc2ccccc2)Oc2cc(N3CCC[C@@H]3COC)ccc2S1(=O)=O,1,-1,.,1,5.4*,0,-1
Cc1ccc(-c2cc(C(=O)N3CCCC3)no2)cc1,4,-1,-3,6,4.9*,8.6*,0
COc1ccc(C2=NN(S(=O)(=O)c3ccccc3)C(c3ccccc3)C2)cc1 (configuration not stated),0,-1,1,0,0,.,.
COC(=O)[C@H](CC(C)C)N(CCCc1cn(Cc2ccc(C)cc2)nn1)S(=O)(=O)c1ccc(F)cc1Br,-3,-2,.,-6,-2,.,.
CC(=Nc1ccccc1)C1=C(O)C(Cc2cccc(F)c2)NC1=O (configuration not stated),2,0,1,-1,6.0*,25*,-5
CC1=C(C(=O)N2CCOCC2)CC(CC(=O)NCCN2CCOCC2)C(=O)N1Cc1ccc(F)cc1 (configuration not stated),-1,-1,3,0,0,.,.
CCN(C(=O)c1cc2c(=O)n3ccccc3nc2n1C)C1CCCCC1,2,-1,1,5,4.9*,4.6*,3
COc1ccc(-c2cc3ccc(OCC(N)=O)cc3oc2=O)cc1OC,2,-1,0,2,0,.,.
CC(=O)c1cccc(Nc2nc(-c3cccnc3)cs2)c1,0,0,1,8,1,.,.
CC1CCCCN1CCCNC(=O)c1ccc(Br)cc1 (configuration not stated),0,-1,-1,2,0,.,.
Cc1cc(C)c(NC(=O)Nc2ccc3c(c2)OCO3)c(C)c1,2,0,2,4,4.7*,2,3.4*
CCN1CCc2c(sc(NC(=O)c3ccc(S(=O)(=O)N4CC(C)OC(C)C4)cc3)c2C(N)=O)C1 (configuration not stated),-1,-1,-1,2,4.8*,2,3.7*
O=C(Nc1cccc(C(=O)O)c1)Nc1ccc2c(c1)OCO2,4,-1,-5,4,6.8*,6.3*,5.5*
O=c1onc(-c2ccccc2)n1Cc1ccc([N+](=O)[O-])cc1,1,0,0,-1,-1,.,.
CCOC(=O)c1cnc(SCC(=O)c2ccc(C)cc2)nc1N,-1,-1,-1,3,0,.,.
COC(=O)c1ccc2nc(-c3ccccc3)c(Cc3ccccc3OC)n2c1,2,1,.,2,4.8*,2,2
O=C(Nc1ccc(F)cc1)C1CC2CCC1C2 (configuration not stated),-2,-1,0,2,0,.,.
O=C(Nc1ccccc1C(=O)O)c1ccc2ccccc2n1,5,0,0,6,2,.,.
CC(C)C[C@@H](CN1CCC[C@@H]1CN1C(=S)NC[C@@H]1Cc1ccccc1)N1C[C@H](Cc2ccc(O)cc2)N(CC2CCCCCC2)C1=S,-2,-1,.,1,5.0*,-1,0
O=C(CN1CCCCC1)NC(=O)NC1CCCCC1,1,-1,0,-1,1,.,.
COc1ccc(Cl)cc1Nc1nc(Cl)nc(NCCO)n1,0,-1,2,3,-1,.,.
COc1ccc(C(=O)Nc2ccnn2C2CCN(C(=O)CCC(F)(F)F)CC2)cc1,5,-1,0,9,5.7*,6.4*,8.0*
O=C(NC1CCCCC1)c1ccc2ccccc2c1,3,-1,4.8*,6,5.8*,7.5*,5.1*
C=CCCC1(CCC)C(=O)/C(=C(\O)c2ccccc2)C(=O)C(CCC)=C1OC (configuration not stated),-2,-2,.,3,1,.,.
CCC[C@H]1[C@@H](OC(=O)NCc2ccc(Cl)cc2)CC[C@@]23CCCN2C(=O)CCC[C@@H]13,-3,-1,.,-1,.,.,.
CCN(c1ccccc1C)S(=O)(=O)c1nnc(NC(=O)c2ccco2)s1,-2,-1,1,-1,4.8*,0,0
Cc1cc(Cl)ccc1OCC(=O)N/N=C/c1ccc[nH]1,-2,-2,.,-2,.,.,.
CCOc1ccc(Oc2c(Cl)c(Br)nn(Cc3cccc4ccccc34)c2=O)cc1,-1,-1,.,0,0,.,.
